{
  "source": "paper PMC10726135",
  "about": "“HNF4α isoforms regulate the circadian balance between carbohydrate and lipid metabolism in the liver”",
  "note": "Whole data set: some 18,000 sequences, median “log2 normalized intensity” near 0.36, cut for the highest 2% near 7.3. The entries come from a sample that favours the highest values as a whole.",
  "data": [
    {"molecular_target": "T1, HNF4alpha8 (COS-7 nuclear extract) (Homo sapiens, UniProt P41235-5 1-452)", "T1 sequence": "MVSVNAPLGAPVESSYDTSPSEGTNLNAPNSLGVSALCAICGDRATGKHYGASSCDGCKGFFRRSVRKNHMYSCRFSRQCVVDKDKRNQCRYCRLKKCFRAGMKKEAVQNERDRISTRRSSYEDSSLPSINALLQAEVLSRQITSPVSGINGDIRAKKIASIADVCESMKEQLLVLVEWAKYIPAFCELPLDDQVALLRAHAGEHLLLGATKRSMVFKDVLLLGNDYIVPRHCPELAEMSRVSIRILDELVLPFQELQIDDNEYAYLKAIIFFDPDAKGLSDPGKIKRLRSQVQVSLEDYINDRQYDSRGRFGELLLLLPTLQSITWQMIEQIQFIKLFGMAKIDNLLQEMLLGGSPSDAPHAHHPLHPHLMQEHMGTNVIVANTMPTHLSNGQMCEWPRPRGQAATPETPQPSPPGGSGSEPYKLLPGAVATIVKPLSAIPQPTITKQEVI", "experiment": "protein-binding microarray; COS-7 nuclear extract on double-stranded Agilent 4x180k PBM; binding buffer, salt, pH and temperature not given in the material; high values mean tight binding", "details": "chain copies: 2; label: 3' end of strand 1 on the slide; dsDNA, one strand shown", "how_it_was_run": "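Double-stranded oligonucleotides of ~60 nt, representing ~44,000 test sequences in quadruplicate, made up a custom Agilent SurePrint G3 4x180k array. Nuclear extracts from COS-7 cells transiently transfected by CaPO4 with a human HNF4α isoform expression vector were applied, and bound HNF4α was imaged at 2-µm resolution on an Agilent G2565CA scanner. Binding signal refers to the background-corrected, normalized gProcessedSignal output of Agilent software.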", "units": {"binding signal": "log2 normalized intensity"}, "values": [
      {"sequence": "CCTGGTCAAAGTCAACTCCTCCAAGCCACCGCCTAGGGAGATTAGAGTATCGGTCGA", "binding signal": 0.614},
      {"sequence": "GCCCTTTGCCCTTTGCCCAACCCTCTCCCAGCCTAGGGAGATTAGAGTATCGGTCGA", "binding signal": 6.2},
      {"sequence": "AACCAAGATAGTGACGGAGGTGACCTTTGGGCCTAGGGAGATTAGAGTATCGGTCGA", "binding signal": 7.34},
      {"sequence": "TTAGGATGACCTTTAGATTCTTACAGGCAAGCCTAGGGAGATTAGAGTATCGGTCGA", "binding signal": 4.57},
      {"sequence": "AAAGATGTTTAAATAGTGATAATGGATGGCGCCTAGGGAGATTAGAGTATCGGTCGA", "binding signal": 0.702},
      {"sequence": "TCAGCCTTCTCCGCGGCGGGCCCTCGACCTGCCTAGGGAGATTAGAGTATCGGTCGA", "binding signal": 0.757},
      {"sequence": "GTGCTATCTCAGCTCACTGTAACCTTTGCCGCCTAGGGAGATTAGAGTATCGGTCGA", "binding signal": 4.68},
      {"sequence": "AGCCTCTATGTCAGGCCATTTCACCTTTGCGCCTAGGGAGATTAGAGTATCGGTCGA", "binding signal": 4.57},
      {"sequence": "CCCCAAAAACTTGGACTCTATAGCCTATGCGCCTAGGGAGATTAGAGTATCGGTCGA", "binding signal": 2.66},
      {"sequence": "CTTTCATCTTTGCGGTGAGCATTTGTTTAGGCCTAGGGAGATTAGAGTATCGGTCGA", "binding signal": 0.99},
      {"sequence": "CTGGTTGGAATTCCAGTGTTCACATCTGATGCCTAGGGAGATTAGAGTATCGGTCGA", "binding signal": 1.09},
      {"sequence": "TGGACTTTGATCCTGATGACTGCAGAGCTTGCCTAGGGAGATTAGAGTATCGGTCGA", "binding signal": 6.16},
      {"sequence": "CAAGAGTGACCTTTGCTCCAGTTCCCAATAGCCTAGGGAGATTAGAGTATCGGTCGA", "binding signal": 6.59},
      {"sequence": "AAAGAGCCATGGACTGCTGACCTTTGAACCGCCTAGGGAGATTAGAGTATCGGTCGA", "binding signal": 9.59},
      {"sequence": "CTGCCACATTTTTATCCTTTTTTGAAGGTTGCCTAGGGAGATTAGAGTATCGGTCGA", "binding signal": 2},
      {"sequence": "TGTCCCTCCTGACCTTTGGACTTGATAGAGGCCTAGGGAGATTAGAGTATCGGTCGA", "binding signal": 9.7},
      {"sequence": "GACATCTGGAAATGTTTGTAGGGACTTTGAGCCTAGGGAGATTAGAGTATCGGTCGA", "binding signal": 5.1},
      {"sequence": "GCCACCCTCCTCTCTGGGTCAAAGGTCATCGCCTAGGGAGATTAGAGTATCGGTCGA", "binding signal": 10.2},
      {"sequence": "CACTGGGGTCATGGAGCTGGAGGGCAAAGGGCCTAGGGAGATTAGAGTATCGGTCGA", "binding signal": 4.08},
      {"sequence": "TTTAGGCAGTTTTTGATCAAGGAGGACTTTGCCTAGGGAGATTAGAGTATCGGTCGA", "binding signal": 4.55},
      {"sequence": "CTGAATCTCCCAGTGCTTTGATCTTCAACTGCCTAGGGAGATTAGAGTATCGGTCGA", "binding signal": 0.419},
      {"sequence": "GGGGCAGAGTGAGCAGCACTTTTGGAGTTTGCCTAGGGAGATTAGAGTATCGGTCGA", "binding signal": 2.17},
      {"sequence": "TATTTGGATAATGTGCCCTTTGTACCTGGGGCCTAGGGAGATTAGAGTATCGGTCGA", "binding signal": 7.72},
      {"sequence": "CCCCTTCTTAACATCAGAAGTTGGACTTTGGCCTAGGGAGATTAGAGTATCGGTCGA", "binding signal": 8.31},
      {"sequence": "CTGAGAAGATGAAAGACGAAAGGGACTTTGGCCTAGGGAGATTAGAGTATCGGTCGA", "binding signal": 2.82},
      {"sequence": "AGCAATCATATATGCATTTGTCTCAGGTGGGCCTAGGGAGATTAGAGTATCGGTCGA", "binding signal": 1.26},
      {"sequence": "GAGGAGACCTTTGGATATCATATCATCTTCGCCTAGGGAGATTAGAGTATCGGTCGA", "binding signal": 2.39},
      {"sequence": "GTCTGACCAACCTGTCCAAAGGTCATCTGTGCCTAGGGAGATTAGAGTATCGGTCGA", "binding signal": 7.75},
      {"sequence": "ATGGTTAAGGTGAAAGTCCGACTTTTAAGAGCCTAGGGAGATTAGAGTATCGGTCGA", "binding signal": 4.06},
      {"sequence": "CAGAGAGAAGCCACTGCGACCTTTGCCCTCGCCTAGGGAGATTAGAGTATCGGTCGA", "binding signal": 10},
      {"sequence": "TTAGCTATCAGTGTTGACCTCTGGACCTCAGCCTAGGGAGATTAGAGTATCGGTCGA", "binding signal": 7.79},
      {"sequence": "CCCTTGGAATGTGACCTTAGACCCCTGAATGCCTAGGGAGATTAGAGTATCGGTCGA", "binding signal": 6.49},
      {"sequence": "GTCAGATGACAGAATTGGTCCTGGAACTCAGCCTAGGGAGATTAGAGTATCGGTCGA", "binding signal": 0.192},
      {"sequence": "ATACAGAATCAATGCCTGATTCCAAAGTCCGCCTAGGGAGATTAGAGTATCGGTCGA", "binding signal": 6.36},
      {"sequence": "CCTTGCTATGGAGTGGACTTTGGCTTATGCGCCTAGGGAGATTAGAGTATCGGTCGA", "binding signal": 7.08},
      {"sequence": "CTCTGTATTGTAAAAGAAAGTGAGCAGGCAGCCTAGGGAGATTAGAGTATCGGTCGA", "binding signal": -0.689},
      {"sequence": "TCAGGAGCCCCACAGAGCAAAGGTCATGCAGCCTAGGGAGATTAGAGTATCGGTCGA", "binding signal": 6.34},
      {"sequence": "TGTTCTTTACTTCCTTTTGTTCCTGCTCTAGCCTAGGGAGATTAGAGTATCGGTCGA", "binding signal": 1.67},
      {"sequence": "TGACTGGAGCAGAGCGATCAAAGGTCACAGGCCTAGGGAGATTAGAGTATCGGTCGA", "binding signal": 7.44},
      {"sequence": "TCTTTCAAGATAACAAGGCAAACTTTATCAGCCTAGGGAGATTAGAGTATCGGTCGA", "binding signal": -0.554},
      {"sequence": "GGTTGTCAGACTGGTGTAGTGGGGAGGGCAGCCTAGGGAGATTAGAGTATCGGTCGA", "binding signal": 1.35},
      {"sequence": "TCACTGTAACCTTTGCCCCCCAAGTTGAAGGCCTAGGGAGATTAGAGTATCGGTCGA", "binding signal": 7.68},
      {"sequence": "AGGTTCCTCGCCTATGGTATGTATGGAATGGCCTAGGGAGATTAGAGTATCGGTCGA", "binding signal": 2.2},
      {"sequence": "ATGGGACCTTTGCCCTTCTTGTTAACCTCCGCCTAGGGAGATTAGAGTATCGGTCGA", "binding signal": 4.54},
      {"sequence": "CACTTTCCACTCTCTACTGATATGTCCTCCGCCTAGGGAGATTAGAGTATCGGTCGA", "binding signal": 1.83},
      {"sequence": "ATTAGAGAACATGTACTTTGTACTGCTTATGCCTAGGGAGATTAGAGTATCGGTCGA", "binding signal": 4.99},
      {"sequence": "TTCCCTGAGTTTCCATTAACTGAACCTAGAGCCTAGGGAGATTAGAGTATCGGTCGA", "binding signal": 1.69},
      {"sequence": "GAGAGGCTTATGCATGGGAGATCTTCAGTAGCCTAGGGAGATTAGAGTATCGGTCGA", "binding signal": -0.357},
      {"sequence": "AGCGATCATGGGTGACCCGTTAAGAATGAGGCCTAGGGAGATTAGAGTATCGGTCGA", "binding signal": 1.24},
      {"sequence": "TGCCCAGCTTGAATCACTCACTGACCTCTTGCCTAGGGAGATTAGAGTATCGGTCGA", "binding signal": 4.46},
      {"sequence": "AAAGGTCACCAGTGAGCCAAGGTACCCTGGGCCTAGGGAGATTAGAGTATCGGTCGA", "binding signal": 1.29},
      {"sequence": "CTCTGAGATTCGGTGAGGGATTGTTTAGGTGCCTAGGGAGATTAGAGTATCGGTCGA", "binding signal": 0.829},
      {"sequence": "GGTGGGCTGCTCCCAGTGCCCTTTGAACTCGCCTAGGGAGATTAGAGTATCGGTCGA", "binding signal": 8.91},
      {"sequence": "CAAAGGTCATAATTTGATCCAGTGTGCAAAGCCTAGGGAGATTAGAGTATCGGTCGA", "binding signal": 4.08},
      {"sequence": "GGTGAAATAGCTGAACTATTTAAGGCCTTTGCCTAGGGAGATTAGAGTATCGGTCGA", "binding signal": 0.507},
      {"sequence": "CTCGGCATCATGCCCTTTGGCCCCCAGAGCGCCTAGGGAGATTAGAGTATCGGTCGA", "binding signal": 7.18},
      {"sequence": "TCCAGAATTGTGTGGTTATCTGTTGGGGAAGCCTAGGGAGATTAGAGTATCGGTCGA", "binding signal": 2.14},
      {"sequence": "TGAACTATTGAACCACCAGATAGAGCTTTTGCCTAGGGAGATTAGAGTATCGGTCGA", "binding signal": 0.654},
      {"sequence": "TATCAGTGTTGACCTCTGGACCTCATCTTCGCCTAGGGAGATTAGAGTATCGGTCGA", "binding signal": 6.23},
      {"sequence": "TATATTCAACCCCCACTTCCTGACTTGGCCGCCTAGGGAGATTAGAGTATCGGTCGA", "binding signal": 3.85},
      {"sequence": "TGCAGTTTCCCTATTCTCAGTGATATAAAAGCCTAGGGAGATTAGAGTATCGGTCGA", "binding signal": 0.942},
      {"sequence": "ATCAAGGATTTTTTCTTGGACTTTGGTCATGCCTAGGGAGATTAGAGTATCGGTCGA", "binding signal": 8.58},
      {"sequence": "TTCATCCCCACCCCCACTGCCTGACCCCAAGCCTAGGGAGATTAGAGTATCGGTCGA", "binding signal": 7.49},
      {"sequence": "CACAAAAAGGCTGTCACACTTGCCCTTTGCGCCTAGGGAGATTAGAGTATCGGTCGA", "binding signal": 5.42}
    ]}
  ]
}
